This is a sample that favours compounds with a hit; in the whole collection about 13% have one here.
Lassa entry inh: blocks Lassa virus binding to or entry into cells; AID 540256; 300,000 tested, 1.2% active; Lassa virus pseudotype entry inhibition, cell reporter; Potency, µM (doses to about 37.9 µM), for the others: at the top dose activity change, negative = inhibition, usual class: inhibitors; calls by dose curve; tested in HEK293 cells; note: potency is the fitted concentration of half-maximal effect; % is set by controls: 0 for no effect and ±100 for the full control effect; nearly all actives have a fitted effect of over 50% in size
MARV entry inh: Marburg virus entry inhibition. Potency, µM (titrated, usually from 37.8 µM), inactives show top-dose activity change, negative = inhibition, hits mostly inhibitors. 300,000 tested, 1.8% active. AID 540276. Marburg virus pseudotyped entry inhibition, cell reporter; calls by dose curve; tested in HEK293 cells; note: potency is the fitted concentration of half-maximal effect; % is set by controls: 0 for no effect and ±100 for the full control effect
CHX counter: counter-screen hit for Shiga toxin inhibitors, cycloheximide. 300,000 tested, 12% active. cell reporter, cycloheximide protein synthesis inhibition counterscreen. max response, %; in the data active = max response mostly above about 13%, no sharp cut-off; inactive = mostly below about 14%; note: read at 38.3 µM for the half of the compounds with a filed dose; 0% is about no effect
Shiga inhibitor: inhibitors of Shiga toxin in Vero cells; Vero cells, Shiga toxin protein synthesis inhibition reporter; inhibition, % at 38.7 µM; 290,000 tested, 9.2% active; AID 2315; in the data active = inhibition mostly above about 28%, no sharp cut-off; inactive = mostly below about 43%; note: 0% is about no effect
FMDV antiviral: antivirals against foot and mouth disease virus. FMDV antiviral cell-based qHTS. Potency, µM (titrated, usually from 57.9 µM), for the others: top-dose activity change, negative = inhibition, hits mostly inhibitors. 410,000 tested, 1.2% active. AID 1159524; calls by dose curve; tested in HEK293T cells; note: read-out not given here; potency is the fitted concentration of half-maximal effect; % is set by controls: 0 for no effect and ±100 for the full control effect; nearly all actives have a fitted effect of over 45% in size
HCV inhibitor: inhibitors of hepatitis C virus infection; Huh7.5.1 HCVcc-Cre infection, luciferase reporter, 44 h; Potency, µM (titrated, usually from 41.8 µM), for the others: top-dose activity change, negative = inhibition, usual class: inhibitors; 340,000 tested, 3.4% active; AID 651820; active = well fitted inhibition curve with a large enough effect; inconclusive = small, poorly fitted or top-dose-only effect, or another doubt; inactive = no such curve, though single readings can be large or run the other way; note: potency is the fitted concentration of half-maximal effect; % is set by controls: 0 for no effect and ±100 for the full control effect
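A cell-based infection assay in which seeded cells (1,000 per well) receive test compound after 4 h, are inoculated with HCVcc-Cre at approximately 0.5 moi, and are incubated 44 h before luminescence detection.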
* marks the source's active call; other numbers are inactive results; ? = inconclusive; . = not tested or not shown; + = active, no number; ! = not active in a repeat; [ ] = remark or other dose.

SMILES | Lassa entry inh | MARV entry inh | CHX counter | Shiga inhibitor | FMDV antiviral | HCV inhibitor
Cc1cn(C2OC(COC(=O)c3ccccc3)C(OC(=O)c3ccccc3)C2OC(=O)c2ccccc2)c(=O)[nH]c1=O (stereo not given) | ? | ? | 1 | -1 | -21% | -23%
Cc1ccccc1-n1ccnc1SCC(=O)Nc1cccc(S(=O)(=O)NC2=NCCC2)c1 | ? | 2% | . | . | 19% | -1%
O=C(CSc1nnc(SCc2ccccc2)s1)N/N=C/c1c(Cl)cccc1Cl | -5% | ? | 4 | 0 | 1% | -1%
COc1ccc2c(c1)OC[C@H]1[C@H]2N2C(=O)CN(Cc3ccc(C)cc3)C(=O)[C@@]2(C)[C@H]1c1ccccc1 | . | . | . | . | -14% | 11µM*
O=C(C[C@H]1C[C@H](C(=O)N2CCCCC2)[C@@]2(CCc3ccccc3)c3[nH]c4ccc(Cl)cc4c3CCN2C1=O)NCCc1ccccn1 | . | . | . | . | ? | 0%
Clc1cccc2sc(N3CCN(c4ccccc4)CC3)nc12 | ? | -4% | 17 | 19 | 3% | -1%
Cn1nnnc1SCc1ccc(C(=O)Nc2ccc(Br)cc2)cc1 | ? | 14% | 47* | 57* | 13% | ?
C=C(C)C1CC=C(CN2CCN(Cc3ccccc3)CC2)CC1 (stereo not given) | . | . | 10 | 9 | -21% | -6%
CC1(C)Cc2ccccc2-c2nc(-c3ccccc3)oc(=O)c21 | -22% | ? | 1 | -9 | ? | -13%
COc1ccc(C2=NN3C(C2)c2ccccc2OC3c2cccs2)cc1 (stereo not given) | -8% | ? | 59* | 63* | 62% | ?
Cc1cccnc1NC(=O)CCc1c[nH]c2ccccc12 | 21%[46.1 µM] | 8%[46.1 µM] | 4 | 10 | -5% | -15%
Cn1c(=O)c2c(nc(N/N=C/c3cccs3)n2Cc2ccccc2)n(C)c1=O | ? | -17% | 2 | -5 | 25µM* | ?
COc1ccc(-n2nc(C(=O)NCC(=O)N3CCN(c4cccc(Cl)c4)CC3)c3ccccc3c2=O)c(OC)c1 | 6%[46.1 µM] | ? | 1 | 19 | -5% | -25%
CCOc1nc(-c2ccc(C)cc2)ccc1-c1noc(COC)n1 | 2% | -4% | 5 | 31 | -4% | 10µM*
O=C(c1ccsc1)N1CCCC(N2CCN(c3ccccc3F)CC2)C1 (stereo not given) | 1% | -1% | 2 | 15 | -6% | -4%
COc1ccccc1C(=O)N(CCC1CCCN1C)c1nc2ccccc2s1 (stereo not given) | ? | ? | 26* | 39 | ? | 9%
Cc1cc(C)c2c(N)c(C(=O)NN3CC(=O)N(c4ccccc4F)CC3=O)sc2n1 | -1% | 0% | -3 | 17 | -16% | 7%
Cc1cccc(-c2noc(CNS(=O)(=O)c3ccccc3)n2)c1 | 24%[46.1 µM] | -2%[46.1 µM] | 18* | 10 | -8% | -14%
COCC(=O)Nc1nc(-c2ccc(C)cc2)c(C)s1 | 22% | 3% | 13* | 35* | 9% | -4%
COc1ccccc1OCC(=O)NNC(=O)C1CCN(c2ncnc3sc(C)c(C)c23)CC1 | . | . | . | . | 18µM* | 11µM*
O=C(O)c1cc(OCc2ccccc2)cc(OCc2ccccc2)c1 | 14%[46.1 µM] | 26%[46.1 µM] | -4 | -14 | -5% | 5%
c1ccc(Cn2ccc(-c3cnc(-c4ccccc4)s3)n2)cc1 | 11µM* | ? | 41* | 109* | -17% | ?
Cc1ccc(S(=O)(=O)N[C@@H](CCCCN)C(=O)CCl)cc1 | -34% | 13µM*! | . | . | -21% | ?
COc1cc(OC)c2c(-c3cccc(-c4ccc(N(C)C)cc4)c3)cc(=O)oc2c1 | . | . | 37* | + | -6% | ?
c1ccc(CCn2nnnc2CN2CCc3ccccc32)cc1 | -18% | 1%[46.1 µM] | 9 | -5 | -11% | -13%
SMILES | Lassa entry inh | MARV entry inh | CHX counter | Shiga inhibitor | FMDV antiviral | HCV inhibitor
Oc1ccccc1-c1nc(NCc2ccccc2)c2ccccc2n1 | -31%[46.1 µM] | ? | -2 | -5 | -16% | 11µM*
O=C(NCc1ccccc1)c1ccc(OC2CSC2)cc1 | -2% | ? | 12* | 16 | 31% | -2%
COc1cc(/C=C/C(=O)Nc2cccc(S(=O)(=O)NC3=NCCCCC3)c2)ccc1OCC#N | -28% | ? | . | . | 4% | 6.3µM*
CN(C)[C@@H]1C(=O)C(C(N)=O)=C(O)[C@@]2(O)C(=O)C3=C(O)c4c(O)ccc(Cl)c4[C@@](C)(O)[C@H]3C[C@@H]12 | . | . | -3 | -7 | ? | 0.89µM*
O=C(Nc1ccccc1F)Nc1cc(Cl)ccc1-n1cncn1 | -13% | -16%[46.1 µM] | -6 | -11 | 22% | ?
COc1cc2c(cc1OC)/C(=C/c1ccc(Cl)cc1)C(=O)OC2 | -15% | ? | -5 | -11 | 40µM* | -5%
O=c1sc(Nc2ccccc2)nc2ccsc12 | ? | ? | 80* | 92* | 10% | -27%
COc1cccc(C=NNC(=O)C2CC2)c1 | 13%[46.1 µM] | ? | . | . | 4% | 10%
c1ccc2c(-c3nc4ccccc4[nH]3)cccc2c1 | . | . | . | . | 16% | .
O=C(O)Cc1ccc(NC(=O)c2ccc(NC(=O)C3CC3)cc2)cc1 | -20% | 10% | -2 | -10 | -19% | 10%
CS(=O)(=O)c1ccc2nc(NC(=O)CCNC(=O)c3ccc([N+](=O)[O-])cc3)sc2c1 | 0% | ? | . | . | 29% | ?
Cc1onc(-c2ccccc2Cl)c1C(=O)NCc1nc(-c2ccc(C(F)(F)F)cc2)no1 | 10µM* | ? | 1 | 10 | ? | ?
COc1ccc2[nH]c3c(c2c1)CCN1C(=O)N([C@@H](C)C(=O)NCc2ccccc2OC)C(=O)[C@]31C | . | . | -1 | -5 | -27% | 13µM*
O=C(OCC(=O)N1CCCCC1)c1cccs1 | ? | ? | . | . | -17% | 9%
C[C@@H]1CN([C@@H](C)CO)C(=O)CCCn2cc(nn2)CO[C@H]1CN(C)S(=O)(=O)c1cn(C)cn1 | . | . | . | . | -13% | .
C=CCSc1nnc(-c2cccc3ccccc23)o1 | . | . | . | . | -8% | .
Cc1ccc(C(=O)C2Oc3ccccc3C3CC(c4ccc(C)cc4)=NN23)cc1 (stereo not given) | -2% | ? | 53* | 60* | 40% | -23%
Cc1ccc(NCc2ccccc2OCc2ccccc2F)cc1 | -27% | ? | 18* | 27* | -19% | 1%
CCc1nc(NC(C)(C)C)c2cnn(-c3ccccc3)c2n1 | -24%[46.1 µM] | -25%[46.1 µM] | 41* | 99* | 0% | ?
O=C(CNC(=O)c1ccc(S(=O)(=O)N2CCCC2)cc1)N/N=C/c1ccccc1 | ? | 2% | -2 | -5 | 10% | -2%
Cc1ccc(CSCC(=O)NCc2ccc3c(c2)OCO3)cc1 | 7% | 13%[46.1 µM] | -1 | -6 | 15% | 15%
Nc1nc(-c2ccc3ccccc3c2)cs1 | 19% | ? | 43* | 86* | 45% | -7%
O=C(COc1ccccc1)Nc1ccc(NC(=O)c2ccco2)cc1 | -1%[46.1 µM] | 3%[46.1 µM] | 10 | 17 | 0% | 7%
Cc1ccc(/C=C(\C#N)c2nc3ccccc3[nH]2)s1 | -6% | 2% | 49* | 53* | . | ?
COc1ccc(OC)c(Nc2nc(-c3cccs3)cs2)c1 | 8% | -1% | 23* | 17 | . | 14µM*
O=C(c1cc(-c2cccc(O)c2)on1)N1CCOCC1 | . | . | 13* | 23* | -22% | 1%

Source: PubChem
